Among the test systems are HCT-15 colon; HT29 colon; SNB-75 CNS; SNB-19 CNS; U251 CNS; PC-3 prostate; SK-MEL-5 melanoma; UACC-62 melanoma; LOX IMVI melanoma; SK-MEL-28 melanoma; SK-MEL-2 melanoma; EKVX NSCLC; SN12C renal; UO-31 renal; TK-10 renal; ACHN renal; CAKI-1 renal; A498 renal; CCRF-CEM leukemia; MOLT-4 leukemia.
Holding throughout (assay): NCI-60 one-dose screen, 48 h (100 = growth as untreated, 0 = no growth, -100 = all killed)
Common to all, as to settings: 10 µM unless noted

Structures are written as SMILES. This is part of a sample that, as a whole, favours compounds with a hit. Of some 83,000 tested, about 20% had one in any assay.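 Each cell line was grown in a 96-well plate and treated with one concentration of compound for 48 hours. Values below 10 were considered active.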 Unmarked numbers belong to inactive results. Calls of active or inactive are those of the source.

For the molecule `Cc1[nH]n(C(=O)c2ccncc2)c(=O)c1N=Nc1ccc(F)c(Cl)c1`, the growth in the test with HCT-15 colon is 111%; with HT29 colon, 109%; in the test on SNB-75 CNS, 92.4%; in the test on SNB-19 CNS, 99.1%; in the test with U251 CNS, 112%; with PC-3 prostate, 116%. Moreover, the growth was 107% with SK-MEL-5 melanoma; 106% in the test on UACC-62 melanoma; 111% in the test with LOX IMVI melanoma; 107% in the test on SK-MEL-28 melanoma; 114% with SK-MEL-2 melanoma; 87.8% with EKVX NSCLC. Further, the growth with SN12C renal was 102%; in the test on UO-31 renal it was 86.7%; in the test with TK-10 renal, 134%; with ACHN renal, 110%; in the test with CAKI-1 renal, 63.4%; in the test with A498 renal, 102%. In addition, the values for the growth in the test on CCRF-CEM leukemia and in the test on MOLT-4 leukemia were 19.7% and 11.6%, respectively.

On to `Clc1ccc(N2N=C(c3cccc(Nc4ccncc4)c3)CC2c2ccc(Br)cc2)cc1` (stereo not given), for which the growth with HCT-15 colon is -74.7% (active); in the test with HT29 colon it was -2.76% (active); in the test on SNB-75 CNS it was 79.2%; with SNB-19 CNS it was 80.8%; in the test on U251 CNS, -41.5% (active); with PC-3 prostate it was 22%. The growth in the test on SK-MEL-5 melanoma is 68.6%; in the test with UACC-62 melanoma, 101%; with LOX IMVI melanoma, -96% (active); in the test with SK-MEL-28 melanoma, -85.5% (active); in the test on SK-MEL-2 melanoma, 94.7%; with EKVX NSCLC it was 77.9%. Further, the growth was 54.3% in the test on SN12C renal; 43.2% in the test with UO-31 renal; 62.3% in the test on TK-10 renal; 2.34% (active) with ACHN renal; 27.3% in the test with CAKI-1 renal; 71.6% in the test with A498 renal. In addition, the figures for the growth in the test on CCRF-CEM leukemia and in the test on MOLT-4 leukemia were 3.27% (active) and -0.295% (active), respectively.

With `ClCC1(Cn2cnc3c(Cl)nc(Cl)nc32)COC1`, the growth in the test with HCT-15 colon was 45.9%; with HT29 colon, 76.8%; in the test on SNB-75 CNS, 85.4%; in the test with SNB-19 CNS, 88.8%; in the test with U251 CNS, 89.2%; in the test with PC-3 prostate it was 66.3%. For the same molecule, the growth with SK-MEL-5 melanoma was 98.4%; with UACC-62 melanoma it was 91.6%; in the test on LOX IMVI melanoma, 45.2%; with SK-MEL-28 melanoma it was 89.9%; with SK-MEL-2 melanoma it was 90.7%; with EKVX NSCLC it was 100%. Besides, the growth in the test with SN12C renal is 95.6%; in the test on UO-31 renal it was 88.7%; with TK-10 renal, 85.2%; with ACHN renal, 94.9%; in the test with CAKI-1 renal, 49%; in the test on A498 renal it was 89.6%. Further, the growth was 71.5% in the test on CCRF-CEM leukemia and 87.7% in the test on MOLT-4 leukemia.

With `O=C(CN1CCOCC1)Nc1ccc2ncnc(Nc3ccc(Oc4cccc(C(F)(F)F)c4)c(Cl)c3)c2c1`, the growth in the test with HCT-15 colon is 52.2%; with HT29 colon, 54%; with SNB-75 CNS it was 73.7%; with SNB-19 CNS, 61.9%; in the test with U251 CNS, 62.4%; in the test with PC-3 prostate, 44.5%. The growth in the test with SK-MEL-5 melanoma is 58.9%; in the test with UACC-62 melanoma, 71%; in the test on LOX IMVI melanoma, 43.8%; in the test on SK-MEL-28 melanoma, 77.1%; in the test with SK-MEL-2 melanoma, 75.9%; in the test on EKVX NSCLC, 22%. Further, the growth is 38.4% with SN12C renal; 22.5% in the test with UO-31 renal; 38.4% in the test on TK-10 renal; 19% in the test on ACHN renal; 33.8% with CAKI-1 renal; 10.1% with A498 renal. Further, the values for the growth in the test on CCRF-CEM leukemia and in the test on MOLT-4 leukemia were 58.4% and 37.5%, respectively.

`Cc1ccccc1C(c1ccccc1)c1ccccc1C`: the growth was 95.6% with HCT-15 colon; 95.8% in the test with HT29 colon; 79.5% in the test with SNB-75 CNS; 98.7% with SNB-19 CNS; 99.3% in the test on U251 CNS; 83.2% in the test on PC-3 prostate. The growth with SK-MEL-5 melanoma is 77.8%; with UACC-62 melanoma, 100%; with LOX IMVI melanoma it was 94.9%; in the test with SK-MEL-28 melanoma, 103%; in the test with SK-MEL-2 melanoma, 101%; in the test on EKVX NSCLC, 96.3%. The growth in the test on SN12C renal is 96.8%; in the test with UO-31 renal, 79.2%; in the test on TK-10 renal it was 100%; in the test with ACHN renal it was 94.2%; in the test on CAKI-1 renal, 87.6%; with A498 renal, 83.6%. Further, the growth in the test with CCRF-CEM leukemia is 83.3%; in the test on MOLT-4 leukemia, 93.5%.

For `CC1=CC[C@@H]2CC[C@]3(C)[C@H](CC[C@@H]4[C@@]5(C)CCCNC(C)(C)[C@@H]5CC[C@]43C)[C@H]2[C@@H]1C`, the growth in the test on HCT-15 colon is -57.8% (active); in the test on HT29 colon it was -55.2% (active); in the test on SNB-75 CNS it was 76.5%; in the test on SNB-19 CNS, 18.1%; in the test on U251 CNS, -90.8% (active); in the test with PC-3 prostate, 27.7%. For the same molecule, the growth is 89.9% in the test on SK-MEL-5 melanoma; 92.4% in the test on UACC-62 melanoma; -100% (active) with LOX IMVI melanoma; 63.7% with SK-MEL-28 melanoma; 94.6% with SK-MEL-2 melanoma; 84.5% in the test with EKVX NSCLC. Besides, the growth in the test on SN12C renal is 48.3%; with UO-31 renal it was 55.7%; in the test on TK-10 renal it was 80.5%; in the test with ACHN renal, 8.91% (active); in the test with CAKI-1 renal, 30.4%; in the test with A498 renal, 60.2%. For the same molecule, the growth in the test on CCRF-CEM leukemia is 5.21% (active); in the test with MOLT-4 leukemia, -8.43% (active).

Consider `CC(C)(O)C1CCCN1C(=O)c1ccccc1I` (stereo not given), for which the growth in the test on HCT-15 colon is 98.7%; in the test with HT29 colon it was 95.4%; with SNB-75 CNS, 100%; in the test on SNB-19 CNS, 78.2%; in the test on U251 CNS, 98.3%; with PC-3 prostate, 80.7%. Besides, the growth in the test with SK-MEL-5 melanoma was 92.9%; in the test with UACC-62 melanoma, 64.3%; with LOX IMVI melanoma, 101%; with SK-MEL-28 melanoma it was 105%; in the test on SK-MEL-2 melanoma it was 132%; with EKVX NSCLC, 97.7%. Also, the growth in the test with SN12C renal was 95%; in the test on UO-31 renal it was 82.7%; in the test on TK-10 renal, 107%; in the test with ACHN renal, 105%; in the test with CAKI-1 renal, 88.2%; in the test with A498 renal, 73.6%. Moreover, the values for the growth with CCRF-CEM leukemia and in the test with MOLT-4 leukemia were 41.1% and -67.6% (active), respectively.

Regarding `CN1CCN(c2cnc(C(=O)Nc3cc(F)cc4cccnc34)cn2)CC1`, the growth in the test on HCT-15 colon is 30.8%; with HT29 colon it was 42.6%; in the test with SNB-75 CNS, 95.2%; in the test on SNB-19 CNS, 87.4%; with U251 CNS, 79.9%; in the test with PC-3 prostate it was 21.4%. Moreover, the growth is 89.2% with SK-MEL-5 melanoma; 95.3% in the test on UACC-62 melanoma; 59.6% in the test with LOX IMVI melanoma; 67.8% in the test with SK-MEL-28 melanoma; 94.8% with SK-MEL-2 melanoma; 45.5% in the test with EKVX NSCLC. Also, the growth in the test on SN12C renal was 62.2%; with UO-31 renal, 43%; in the test with TK-10 renal, 69.3%; in the test on ACHN renal, 26.5%; with CAKI-1 renal, 57.3%; in the test with A498 renal, 75.7%. The figures for the growth in the test with CCRF-CEM leukemia and in the test on MOLT-4 leukemia were 35.6% and 23.5%, respectively.

The values are drawn from PubChem BioAssay (NCI).
